An excerpt weighted towards active compounds, which were near 27% of everything screened.
sEH inhibitor: inhibitors of human soluble epoxide hydrolase. P34913. inhibition, % at 2 µM. recombinant human sEH enzymatic activity assay. 91,000 compounds, 0.34% hits; in the data active = inhibition above about 80%
Target sequence (P34913 whole entry, looked up): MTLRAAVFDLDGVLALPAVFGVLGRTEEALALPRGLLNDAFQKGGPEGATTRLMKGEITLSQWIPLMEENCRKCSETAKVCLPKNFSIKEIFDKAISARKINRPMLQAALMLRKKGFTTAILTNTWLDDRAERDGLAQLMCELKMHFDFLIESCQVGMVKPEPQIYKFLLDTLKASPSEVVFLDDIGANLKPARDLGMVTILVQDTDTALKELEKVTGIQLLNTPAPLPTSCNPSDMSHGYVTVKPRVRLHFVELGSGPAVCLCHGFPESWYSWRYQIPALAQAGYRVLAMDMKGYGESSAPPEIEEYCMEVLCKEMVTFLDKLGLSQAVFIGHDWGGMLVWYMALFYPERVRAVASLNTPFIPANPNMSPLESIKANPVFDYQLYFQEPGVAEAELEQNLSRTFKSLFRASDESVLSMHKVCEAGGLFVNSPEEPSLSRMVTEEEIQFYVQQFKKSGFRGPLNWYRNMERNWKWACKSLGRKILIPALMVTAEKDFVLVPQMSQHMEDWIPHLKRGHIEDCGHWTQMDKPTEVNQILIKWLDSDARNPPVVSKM
CYP2C9 inhib: human CYP2C9 inhibition | CYP2C9 Supersomes, luciferin-H conversion, luminescence | AID 777 | 96,000 compounds, 20% hits | inhibition, % at 5 µM;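 active = blocking of liver enzyme CYP2C9 beyond about 50% at 5 µM, limit read from the data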
sEH act: increases human soluble epoxide hydrolase activity | P34913 | activation, % at 2 µM | purified human sEH enzymatic activity, activator screen | 91,000 compounds, 0.04% hits; in the data active = activation above about 37%
CYP2C19 inhib: inhibitors of human CYP2C19. P33261. CYP2C19 Supersomes, luciferin-H EGE luminescence, 30 min. inhibition, % at 5 µM. 96,000 compounds, 21% hits;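 active = CYP2C19 inhibition above a set limit at 5 µM in the primary screen, cut at about 50% in these data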
CYP2C9 act: CYP2C9 (human) activation; activation factor at 5 µM; 96,000 compounds, 1.4% hits; recombinant CYP2C9, luciferin-H conversion, luminescence; hits give high values; factor 1 = untreated enzyme, 0 = blocked; P11712; AID 1024;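 active = activation factor of 2 or more for CYP2C9 at a 5 µM dose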
CYP2C19 activ: activators of human cytochrome P450 2C19. AID 1025. P33261. 96,000 tested, under 10 active. recombinant CYP2C19, luciferin-H EGE luminescence; hits give high values; 0 = fully inhibited enzyme, 1 = untreated enzyme. activation factor at 5 µM;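 active = activation factor of at least 2 at 5 µM in the primary screen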
Of the large screens only hits and unclear results are named; the others gave an inactive call.

CCCCC1CCC(C(=O)Nc2ccc(S(=O)(=O)Nc3nccs3)cc2)CC1 (centres undefined)	none
Cc1cccc(/C(N)=N/OC(=O)N2c3ccccc3Sc3ccccc32)c1	CYP2C9 inhib 54
Cc1ccc(C(=O)N2CCN(c3ccc(NC(=O)c4cccnc4)cc3)CC2)cc1	CYP2C9 inhib 74
COc1ccc(C(=O)Nc2cccc(-c3nc4ncccc4o3)c2C)cc1	CYP2C9 inhib 64.5
COc1ccc(Nc2nc(NCc3ccco3)nc(N/N=C/c3ccccc3)n2)cc1	CYP2C9 inhib 60.9
CCOC(=O)Cn1c(=O)n(Cc2ccco2)c(=O)c2ccc(C(=O)NC3CCCC3)cc21	none (no result: sEH inhibitor, sEH act)
CCc1n[nH]c2c1C(=O)CC(C)(C)C2	none
C=CCNS(=O)(=O)c1ccc(OCC(=O)OC)cc1	CYP2C9 inhib 71, CYP2C19 inhib 70
O=C(NCc1ccc2c(c1)OCO2)c1ccc2c(c1)C(=O)N(Cc1cccnc1)C2=O	CYP2C9 inhib 51
Cc1ccc2c(CN3CCCc4ccccc43)cc(=O)oc2c1C	none
Cc1nn(-c2cccc(Cl)c2)c2nc(-c3ccco3)cc(C(=O)O)c12	CYP2C9 inhib 89.6
Cc1ccc(-c2nn(-c3cc(Cl)ccc3[N+](=O)[O-])c(=O)c3ccccc23)cc1	CYP2C19 inhib 51.4
Cc1nn(Cc2c(F)c(F)c(F)c(F)c2F)c(C)c1NC(=O)c1c(-c2ccccc2)nn(-c2ccccc2)c1C	none
Cc1cccc(NC(=S)N2CCC(C(=O)c3ccc(F)cc3)CC2)c1C	none
Cc1c(NC(=O)CSc2ccc(Cl)cc2)cccc1-c1nc2ncccc2o1	CYP2C9 inhib 91.9
CCOC(=O)C1CCN(CC(=O)N2C(C)CCCC2C)CC1 (centres undefined)	CYP2C19 inhib 63 (no result: sEH inhibitor, sEH act)
CN(C)c1nc(NCc2ccccc2)nc(Oc2ccc(=O)[nH]n2)n1	CYP2C19 inhib 59.6
CC(C)C(=O)Nc1nnc(CSCc2ccccc2F)s1	CYP2C19 inhib 70
O=c1[nH]c2cccnc2n1Cc1ccco1	none
CC(C)CC(=O)NC1(C(F)(F)F)C(=O)Nc2c1c(=O)n(C)c(=O)n2C (centres undefined)	none
CCOC(=O)c1ccccc1NC(=O)CC1SC(=NC)N(C)C1=O (centres undefined)	none (no result: sEH inhibitor, sEH act)
CCc1sc(N(C(=O)Cc2ccccc2)c2ccc(F)cc2)nc1-c1ccccc1	CYP2C9 inhib 51, CYP2C19 inhib 86
O=C(CSCc1ccc(Cl)cc1)N/N=C/c1ccc(OCC(=O)Nc2ccccc2)cc1	none
CSc1nc(N(C)NC(=O)c2ccc(F)cc2)c2ccccc2n1	none
COc1ccc(C(NC(=O)CC(C)C)NC(=O)CC(C)C)cc1OC	none
COc1ccccc1CNC(=O)c1ccc(S(=O)(=O)N(C)C)cc1	CYP2C19 inhib 73
CS(=O)(=O)N1CCCC(C(=O)NCCCN2CCC(Cc3ccccc3)CC2)C1 (centres undefined)	none
CCCCOCCCNC(=O)c1cccs1	none
CNC(=O)CC1C(=O)N(C)C(=S)N1NC(=O)c1ccc(Cl)cc1 (centres undefined)	none
CCCn1cc(SCC(=O)NCC2CCCO2)c2ccccc21 (centres undefined)	none
COc1ccc(OC)c(S(=O)(=O)N2CCCc3ccccc32)c1	CYP2C19 inhib 83.6
Clc1ccc2nc3ccccn3c2c1	none
Cc1ccc(-c2cc(C(=O)Nc3cc(C)ccc3C)[nH]n2)c(O)c1	none (no result: CYP2C9 inhib, CYP2C19 inhib, CYP2C9 act, CYP2C19 activ)
Cc1ccccc1Nc1nc(N)nc(CSCc2c(C)noc2C)n1	CYP2C9 inhib 57, CYP2C19 inhib 64
COc1ccc(OC)c2sc(NC(=O)C(C)C)nc12	CYP2C9 inhib 69.8
O=C1CN(C(=O)CSc2nncn2-c2ccccc2)c2ccccc2N1	none
O=C(NC1CC2CCCC(C1)N2C1CC1)NC12CC3CC(CC(C3)C1)C2 (centres undefined)	sEH inhibitor 99
Cn1ccnc1SCC(=O)Nc1ccc2nc(SCC(=O)NC3CC3)sc2c1	CYP2C9 inhib 62
C=CCn1c(SCC(N)=O)nnc1-c1cc(Br)ccc1O	CYP2C19 inhib 87
COc1ccc(NC(=O)N2CCn3c2nc2ccccc23)cc1	CYP2C9 inhib 71
CC(C)N(Cc1nc(-c2ccccc2)no1)C(=O)C(C)(C)C	CYP2C19 inhib 51.6
CCOC(=O)c1ccc(NS(=O)(=O)c2ccc(SC)cc2)cc1	none
Cc1ccccc1-c1nc(CN2CCC(C(=O)NCc3cccs3)CC2)c(C)o1	none
O=C(CCNS(=O)(=O)c1cccc2nsnc12)NCCc1ccccc1	CYP2C19 inhib 51.5 (no result: sEH inhibitor, sEH act)
CCC(C)(C)n1nnnc1C(c1cc2cc(C)cc(C)c2[nH]c1=O)N1CCN(C(=O)c2ccco2)CC1 (centres undefined)	none
Nc1cc(Br)c(N)c(Br)c1	none (no result: sEH inhibitor, sEH act)
CCOc1cc(NC(=O)c2ccccc2[N+](=O)[O-])c(OCC)cc1NC(=O)CC(C)C	none
O=C(CSc1c[nH]c2ccccc12)NCC1CCCO1 (centres undefined)	CYP2C19 inhib 54
COc1cccc(N(C(=O)CNC(=O)c2ccco2)C(C(=O)NC2CCCC2)c2ccncc2)c1 (centres undefined)	CYP2C19 inhib 57.1
O=S(=O)(c1cccs1)N1CN(CC2CCCO2)c2nc3ccccc3nc21 (centres undefined)	none
Cc1cc([N+](=O)[O-])nn1CC(=O)NNC(=S)Nc1ccc(Cl)cc1	none
Cc1ccc(CNC(=O)CS(=O)(=O)CC(=O)O)cc1	none
COc1ccc(OCCC(=O)OCC(=O)NCc2ccco2)cc1	none (no result: sEH inhibitor, sEH act)
Cc1cc(C(=O)N/N=C2\CCCC(C)C2)n[nH]1 (centres undefined)	none
COCCNC(=O)Cc1cn(C)c2ccccc12	none
O=C(CS(=O)(=O)Cc1ccccc1)Nc1ncccn1	none
CN1CCN(S(=O)(=O)c2ccc(-c3ccccc3)cc2)CC1	none
COCCNC(=O)C(c1ccc(C)o1)N(C(=O)c1snc(C(N)=O)c1N)c1cc(C)cc(C)c1 (centres undefined)	CYP2C9 inhib 56, CYP2C19 inhib 66
COc1ccc(OC)c(NC(=O)c2ccc(CN(c3cc(Cl)ccc3C)S(=O)(=O)c3ccccc3)cc2)c1	none
Cc1ccc(Cl)cc1NC(=O)N[C@@H](C)C(=O)O	none
CCc1ccccc1N1C[C@@]23C=C[C@@H](O2)C(C(=O)OCC(C)C)[C@H]3C1=O (some centres undefined)	none
O=S(=O)(NC1CCCC1)c1ccccc1Cl	none (no result: CYP2C9 inhib, CYP2C19 inhib, CYP2C9 act, CYP2C19 activ)
C=C(C)CSc1nnc(-c2cccc(Cl)c2)n1N	CYP2C19 inhib 58
COc1ccc2nc(NS(=O)(=O)c3ccc(NC(C)=O)cc3)sc2c1	none (no result: sEH inhibitor, sEH act)
COc1ccccc1N=C(C)C1=C(O)CSC1=O	CYP2C19 inhib 64
Cc1ccc(OCCSc2cc(C)nc(N)n2)cc1	CYP2C19 inhib 72 (no result: sEH inhibitor, sEH act)

Source: PubChem
